Experimental data: PubChem BioAssay (NCATS)
Results filed as inconclusive are left out. A number with no mark means an inactive call. Calls follow the shape of the dose curve; as a rule, active = well fitted inhibition curve with a large enough effect; inconclusive = small, poorly fitted or top-dose-only effect; inactive = no such curve, though single readings can be large or run the other way.

test system: Zika virus NS2B-NS3 protease (unlinked complex); assay: Primary screen GU Rhodamine qHTS for Zika virus inhibitors: Unlinked NS2B-NS3 protease assay (AID 1347159); conditions: Recombinant ZIKV NS2B-NS3 protease, Rhodamine110 substrate fluorescence; series mostly up to 107 µM; activity change, negative = inhibition: at the top concentration; also: nearly all actives have a fitted effect of over 60% in size
Excerpt: Avindra Nath, Ph.D., National Institute of Neurological Disorders and Stroke (NINDS), Bethesda, MD
Radhakrishnan Padmanabhan, Ph.D., Georgetown University (GU), Washington D.C.
Zika Virus causes congenital defects, including microcephaly and is associated with Guillain-Barre syndrome, eningoencephalitis and myelitis in infected adult. […] Using a target-based approach, we hope to establish a screening paradigm to uncover novel, cell-active NS2B-NS3 protease (Zika Virus) specific inhibitors from NCATS' collection of small molecules using qHTS.
Four assay panel was created to identify potential Zika Virus inhibitors. Namely, (1) GU unlinked NS2B-NS3 AMC tagged protease qHTS, (2) GU unlinked NS2B-NS3 Rhodamine tagged protease qHTS, (3) NINDS linked NS2B-NS3 AMC tagged protease qHTS, (4) NINDS linked NS2B-NS3 Rhodamine tagged protease qHTS. Active compounds were re-acquired and re-screened to confirm inhibition. Inhibitors were further screened against various confirmatory and counterscreens in dose response format.
Early Translation Branch (ETB)
National Center for Advancing Translational Sciences (NCATS), Rockville, MD
National Institute of Health (NIH), Bethesda, Maryland
Padmanabhan lab provided the NS2B hydrophilic domain and NS3 protease domain in a noncovalent complex used for the unlinked assay. Control compound aprotinin is obtained from Thermo Scientific (#78432; Waltham, Massachusetts). Rhodamine110 substrate ([N-Cbz]-Nle-Lys-Arg-Arg-Rhod110-Arg-Arg-Lys-Nle-[N-Cbz]) was purchased from either Genscript or Bachem.
1536-well Protease (Rhodamine110 Substrate) Assay:
Briefly, 3 microL of enzyme (25 nM final concentration), in assay buffer (10 mM Tris-HCl pH 8.0 with 0.01% Tween 20) were dispensed into a 1,536-well solid-bottom black plate (Greiner Bio One, Monroe, NC). Twenty-three nL of compounds (final concentration range 7.28 nM to 114 microM) or control Aprotinin (final concentration range 3.47 nM to 114 microM) were transferred via Wako Pin-tool (Wako Automation, Richmond, VA). Samples were incubated (room temperature, protected from light) for 15 minutes followed by a 1 microL Rhodamine110 substrate addition (1.5 microM final concentration). Plates were then immediately read on a ViewLux High-throughput CCD imager (PerkinElmer, Waltham, MA) equipped with FITC fluorescence optics (480(20) nm excitation, 540(25) nm emission), then incubated (room temperature, protected from light) for 15 minutes (~15% conversion). The change in fluorescence intensity over the 15-minute reaction period was normalized against no-inhibitor and no-enzyme controls and the resulting percent inhibition data were fitted to a 4-parameter Hill equation. Aprotinin was used as intraplate control.
% is scaled to controls: 0 for no effect and ±100 for the full control effect.

Structure (SMILES)	activity change, negative = inhibition
COc1ccc2c(C(=O)c3ccc(Cl)cc3)c(C)n(CC(=O)O)c2c1	21.3%
CCOC(=O)NC(C)(C)Cc1ccc(Cl)cc1	0%
O=C(N[C@@H]1N=C(c2ccccc2F)c2cccc3c2N(CC3)C1=O)c1cc2ccccc2[nH]1	0% [at 32.5 µM]
C[C@]12CC[C@H](O)CC1=CC[C@@H]1[C@@H]2CC[C@]2(C)C(=O)CC[C@@H]12	-1.31%
CCCC[N+]1(C)[C@@H]2CC(OC(=O)[C@H](CO)c3ccccc3)C[C@H]1[C@@H]1O[C@@H]12 (some centres not stated)	23.8%
CCOC(=O)c1ncn2c1CN(C)C(=O)c1c(I)cccc1-2	6.14%
Cc1nnc2n1-c1sc(CCc3ccc(CC(C)C)cc3)cc1C(c1ccccc1Cl)=NC2C (configuration not stated)	3.65%
CCOC(=O)c1cncn1C(C)c1ccccc1 (configuration not stated)	-8.81%
O=C(N[C@H]1N=C(c2ccccc2F)c2cccc3c2N(CC3)C1=O)c1cc2ccccc2[nH]1	17.4%
CCCOC(=O)Cc1ccc(OCC(=O)N(CC)CC)c(OC)c1	0% [at 57.1 µM]
O=C(O)CCCCCCNC1c2ccccc2CCc2ccccc21	4.32%
CC[C@H]1C[C@H]2[C@@H]3CCC4=CC(=O)CC[C@@H]4[C@H]3CC[C@]2(C)[C@H]1O	8.13%
